ChEMBL document CHEMBL3988442, “University of Dundee, Small-Polar-MMV Screening Library” (2021)
In all, about 48,000 compounds went through this assay and about 13,000 (27%) showed an effect of 50% or more. The list shows a part of the results.

system: Wolbachia pipientis; assay: Anti-Wolbachia Cell-Based Screen; assay type: functional; set-up: scale not given: in the data most compounds retested in dose-response had high values; settings: 5 µM

SMILES	Percent Effect [%]
CN(C)C1(CNC(=O)Cc2ccc(F)cc2)CCOCC1	-8.041
CC(CS(C)(=O)=O)N(C(=O)c1ccc(Cl)s1)C1CC1 (stereo not drawn)	-8.906
CC(C)CC(C#N)NC(=O)c1ccc(Oc2cccnc2)cc1 (stereo not drawn)	0.407
Cc1nccc(C2CN(Cc3ccc(-c4ccccc4C(=O)O)o3)C2)n1	137.2
CCC(c1nc(C(C)C)nn1-c1ccccn1)n1cccn1 (stereo not drawn)	8.011
CC(=O)N1CCC(N2CCOC(CC3CCCCC3)C2)CC1 (stereo not drawn)	-12.42
CO[C@H]1CCN(S(=O)(=O)c2cn(C)cn2)[C@H]1Cc1ccncc1	-4.113
CC(C)[C@@H]1CN(CC(=O)NCc2ccco2)C[C@H]1NS(=O)(=O)N(C)C	-2.04
O=C(CCC(=O)c1ccccc1)NC1(C(=O)NCC2CC2)CCCC1	-11.29
CN(C)CCN(Cc1cccnc1)C(=O)c1ccn(-c2ccccc2)n1	1.059
Cc1ccc(CN2CCC3(CC2)C(=O)N(CC(C)C)CCN3C)s1.O=C(O)C(F)(F)F.O=C(O)C(F)(F)F	102.6
COCCN(Cc1cc(O)nc2ccccc12)C(=O)NC(C)C	129.1
COc1cccc(OC)c1C(=O)NCC(c1cccn1C)N1CCCC1 (stereo not drawn)	106.6
CS(=O)(=O)NCCC1CN(Cc2ccccc2F)CCO1 (stereo not drawn)	-13.1
CCC1=N[C@@]2(CC[C@@H]3CN(Cc4cccc(Cl)c4)C[C@@H]32)C(=O)N1C.O=C(O)C(F)(F)F	95.01
Cc1nc(C)n(C2CCCN(C(=O)c3ccc4c(c3)COC4)C2)n1 (stereo not drawn)	-5.905
c1ccc(-c2nc(CN3CCOC(Cn4cccn4)C3)cs2)cc1 (stereo not drawn)	-16.04
CCCc1nnc(NC2CCN(Cc3ccc(F)c(F)c3)CC2)o1	-13.59
CS(=O)(=O)NCCC(=O)N1CCCC1c1noc(C2CC2)n1 (stereo not drawn)	-8.062
O=C(NCC1(Sc2ccccc2)CC1)c1cc[nH]n1	109.2
O=C(c1ccccc1)C1CCN(c2cncc(-n3cccn3)n2)CC1	6.831
Cc1cc(NC(=O)CN2C(=O)CC(C)(C)c3ccccc32)no1	116.9
CC(=O)N1CC(=O)N(c2cnn(C)c2)CC12CCN(CC1CC1)C2.O=C(O)C(F)(F)F (stereo not drawn)	-1.209
CC(=O)Nc1cccc(C(=O)N2CCc3c(nc(N(C)C)[nH]c3=O)C2)c1	-4.662
CCn1cc(CN2CCC(N3CCC(O)CC3)CC2)cc1C#N	0

SMILES	Percent Effect [%]
CCn1cc(-c2cc(C(F)F)n3nc(CCC(=O)O)nc3n2)cn1	98.47
Cn1cc(CNC(=O)NCCOc2ccc(F)c(F)c2)cn1	-13.41
CCOc1ccccc1-c1noc(CN2CCOC(CN(C)C)C2)n1 (stereo not drawn)	7.76
O=C(CCc1cccs1)N1CCC(Nc2cccnn2)CC1	-8.369
CC(C)Oc1cc(N2CCN(Cc3ccsc3)C(CCO)C2)nc(N)n1 (stereo not drawn)	-3.773
Cc1ccc2oc([C@H]3CCN(Cc4ccccc4)C3)nc2c1	-4.088
O=C(CC(F)(F)F)N1C[C@H]2CN(CC3CC3)C(=O)[C@H]2C1	-26.88
CSCCC(CO)NC(=O)c1sc(-c2ccccc2Cl)nc1C (stereo not drawn)	13.6
O=S(=O)(Cc1ccccc1)c1nnc(N2CCCC2)s1	-13.72
CC(C)NCc1cccnc1N1CCN(c2ccccn2)CC1	-3.713
CC(C)(C)C(=O)N1CCC(n2cc(C3(O)CCCC3)nn2)CC1	-19.86
COc1cc(CNCc2ccnc(N3CCOCC3)c2)cc(Cl)c1OC	-1.055
Cc1nnc2n1CCN(C(=O)CN1C(=O)CCOc3ccccc31)C2	-10.74
CNC(=O)c1nc2c(s1)CCN(C(=O)c1ccccc1)CC2	-10.92
CC(C)CCN1CCCC12Cc1ccccc1CNC2=O (stereo not drawn)	106.1
O=C1CCC(=O)N1CCN1CCOC(c2ccsc2)C1 (stereo not drawn)	-5.454
O=C(c1cccnc1O)N1CCCC2(C=Cc3ccccc3O2)CC1 (stereo not drawn)	2.5
CCn1ncc2c1NC(=O)CC2c1cnc(NCc2ccccc2)nc1 (stereo not drawn)	4.243
CC[C@@]1(O)CCN(C(=O)c2cccc3cc(C)oc23)C[C@H]1O	10.55
Cc1ccc(S(=O)(=O)N2Cc3c(CN(C)C)nn(C)c3C2)cc1	-16.71
CN(C)c1nc(O)cc(C2CCN(C(=O)Cc3ccccn3)C2)n1 (stereo not drawn)	148.4
CC(C)n1cc(CN2CCCN(C(=O)C(C)n3cncn3)CC2)cn1 (stereo not drawn)	115.2
Cn1cc(CN2CC[C@H]3O[C@@H](COCc4cccnc4)CC[C@H]32)cn1.O=C(O)C(F)(F)F.O=C(O)C(F)(F)F	-19.84
Cn1cnnc1S(=O)(=O)C1CCN(C(=O)c2cccs2)CC1	-12.26
CC(CN1CCCCCC1)NCc1nncn1C1CCCCC1 (stereo not drawn)	-0.3524

SMILES	Percent Effect [%]
OCCn1cc(CN2CCN(CCOc3ccccc3)CC2)cn1	-4.681
Cc1ccc(C(=O)Nc2cc(F)ccc2OCC2CCCO2)cn1 (stereo not drawn)	-10.64
Cc1ccc(CN(C(=O)NCCNC(=O)c2cccnc2)C(C)C)o1	-0.6443
CC(C)(C)C(=O)NC[C@H]1Cn2c(-c3ccccc3)cnc2CO1	-8.442
Cn1cccc1-c1nnc(C2(c3ccc4c(c3)OCO4)CCOCC2)o1	-12.47
Cc1c(C(=O)N2CCCOCC2)nnn1-c1cccc2cnccc12	5.187
COCCOc1ccc(NC(=O)N(CC2CCOC2)C2CC2)cn1 (stereo not drawn)	-6.429
Cc1occc1C(=O)N1CCCn2cnc(CN3CCCC3=O)c2C1	99.06
Cc1nc(CN2CCCN(CC(=O)Nc3ccncc3)CC2)no1	-12.37
CC(C)c1nc(C2CCCN2CC(=O)N2CCNC2=O)no1 (stereo not drawn)	0.9306
Cc1ncsc1CN1C[C@@H]2COC[C@]2(C(=O)NC(C)C)C1.O=C(O)C(F)(F)F	-19.77
CC(C)[C@H]1CN(C(=O)CO)C[C@@H]1N(C)C	109.8
OCC1CCCN1c1cc(N2CCN(c3ccccn3)CC2)ncn1 (stereo not drawn)	2.004
Cn1cc(CN2CCCC(c3nc(O)cc(-c4cccs4)n3)C2)cn1 (stereo not drawn)	121.4
Cc1nc2sccn2c1CNc1cc(C(=O)O)ccc1F	-0.08043
OC1CCCN(Cc2c(-c3ccco3)[nH]c3ncccc23)C1 (stereo not drawn)	-4.635
Cc1nc(CN2CCN(C(C)c3nc(C4CC4)no3)CC2)no1 (stereo not drawn)	103.1
Cc1cnc(C(=O)N2CC[C@H]3[C@@H]2CCC(=O)N3c2cccnc2)cn1.O=C(O)C(F)(F)F	0.08604
Cc1ccc2[nH]c([C@H]3CCN(CC4CCCCC4)C3)nc2c1	2.151
CC(C(=O)N1CCCC1)N1CCC(c2nccn2CC2CCC2)CC1 (stereo not drawn)	-1.675
CN(C)CCNC(=O)c1cc2n(n1)CCN(C(=O)c1ccc[nH]1)C2	-27.47
CC(=O)N1CCOC(c2c(C(=O)O)sc3ccccc23)C1 (stereo not drawn)	123
CC1NC(=O)COC12CCN(C(=O)Cc1ccsc1)CC2 (stereo not drawn)	-21.8
Cc1cc(C(=O)N2CCc3c(CN(C)C)nn(C)c3C2)[nH]n1	109.1
CC(C)(O)CCc1cccc(C(=O)N2CCC[C@H]2CN2CCCC2)c1	96.29

SMILES	Percent Effect [%]
Cc1nn(C(C)C)c(C)c1NC(=O)c1ccccc1	-6.028
O=C(O)c1cnc(-c2cccc3c2CCNC3)c(Cl)c1	123.8
COCC(=O)N1CCC(c2nccn2CC2CC2)CC1	-30.12
C[C@H]1CN(c2ccccn2)C[C@@]12CCN(c1cccnc1)C2=O.O=C(O)C(F)(F)F.O=C(O)C(F)(F)F	96.67
Fc1cnc(N2CCC3(COCc4cnc(NCC5CC5)nc43)C2)nc1 (stereo not drawn)	3.153
COc1cc(CN(C)C(C)c2ccccn2)cc2c1OCO2 (stereo not drawn)	-21.63
O=S(=O)(C1CC1)N1CCc2ncnc(N3CCOCC3)c2CC1	100.4
CCCc1nc(C)cc(NC(C)Cc2cnccn2)n1 (stereo not drawn)	10.99
O=c1ccc2c([nH]1)CCN(S(=O)(=O)c1ccc3c(c1)OCCO3)C2	2.836
Cc1cc(CC2COCCN(CCc3ccccc3)C2)ncn1 (stereo not drawn)	136.2
CN(Cc1nnnn1C1CC1)c1cccc2ccccc12	-12.9
Cc1ccc(C(=O)N2CCc3ncc(Cn4cccn4)n3CC2)o1	95.36
COc1ncccc1-c1nc(-c2ccccn2)nn1C1CCN(C)CC1	-6.109
CN(C)CCN1CCCC12CCCN(Cc1ccco1)C2.O=C(O)C(F)(F)F.O=C(O)C(F)(F)F.O=C(O)C(F)(F)F (stereo not drawn)	-6.586
CCCc1noc(CCC(=O)N2CCCCC2Cn2cc(C)cn2)n1 (stereo not drawn)	117.6
F[C@@H]1CN(Cc2nccs2)C[C@@H]1OCc1nc2cnccc2[nH]1	1.083
CN1CCc2onc(CNc3ncccn3)c2C1.O=C(O)C(F)(F)F.O=C(O)C(F)(F)F	-12.85
COc1ccc(C(=O)N2CC(c3ccncc3)C2)c(OC)c1OC	-3.767
O=C(CCc1ccncc1)Nc1ccc(OCC2CC2)cc1	33.82
CCn1cc2c(n1)CN(C(=O)c1ccncc1)CC2COCC1CC1.O=C(O)C(F)(F)F (stereo not drawn)	20.52
CCOC(=O)CCNC(=O)N1CCCC(CNC(=O)c2ccco2)C1 (stereo not drawn)	4.582
NC(=O)C(NC1CCN(Cc2ccc(F)cc2)CC1)c1ccccc1 (stereo not drawn)	12
CC(=O)N1CC(C)CN(C(=O)c2cccnc2C)c2ccccc21 (stereo not drawn)	91.16
